Consider 47 compounds from PubChem BioAssay AID624405 (Broad Institute, 2012).

Screen size: about 1,900 compounds; about 250 (13%) were called active. Another 4% or so got no clear call; they are omitted. These entries were drawn from the full list. Measured potencies and affinities stand elsewhere. Unmarked numbers belong to inactive results.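 How the source made its calls: active means fitted curve reaches 40% rescue activity at or below the top valid dose, in every test run; inconclusive means test runs disagree, some active and some inactive; inactive means every run misses the threshold or moves the wrong way.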

This test is described as follows: suppressors of statin myotoxicity in myotubes, dose response, cell-based, C2C12 myotubes, ATP luminescence, cherry pick (AID 624405).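 Further: myotubes are challenged with simvastatin at 10 µM to lower ATP.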 The settings on record: C2C12 myotubes + simvastatin, 48 h, scaled: DMSO wells 0, geranylgeraniol wells 100; series mostly up to 19.5 µM; rescue activity (ATP increase): at the top concentration.
As for `O=C(Nc1ccccc1Cl)N1C[C@@H]2[C@H](c3ccccc31)[C@@H](CO)N2Cc1ccccc1`, the “rescue activity (ATP increase)” value is -13%. In the case of `Cc1ccc(S(=O)(=O)Nc2ccc3c(c2)CC(=O)N([C@H](C)CO)C[C@H](C)[C@@H](CN(C)Cc2ccc(C(F)(F)F)cc2)O3)cc1`, the “rescue activity (ATP increase)” value is 38.9%. Regarding `O=C(NCc1ccco1)c1ccccc1NS(=O)(=O)c1ccc2c(c1)OCCO2`, the “rescue activity (ATP increase)” value is 26%. The result for `FC(F)(F)c1nc2nncn2c2c1CCCCC2` reads 23.5%; that for `CCc1ccc(N2CC(C(=O)NC3=NCCS3)CC2=O)cc1` (configuration not stated), -11.8%. Turning to `Cc1ccc(N(CN2CCCC2=O)C(=O)c2ccc(C)c(C)c2)cc1`, the “rescue activity (ATP increase)” value was 29.9%. On to `CC(C)N1C(=O)CCC1C(=O)N1CCC(Cc2ccccc2)CC1` (configuration not stated), for which the “rescue activity (ATP increase)” value was 19.4%. For `CC(C)CC(NC(=O)C1CCC(C)CC1)C(=O)Nc1cccnc1` (configuration not stated), the “rescue activity (ATP increase)” value is -6.5%. Then `COc1ccc(S(=O)(=O)Nc2ccc3c(c2)CC(=O)N([C@H](C)CO)C[C@@H](C)[C@@H](CN(C)Cc2ccc(Cl)c(Cl)c2)O3)cc1`, with 36.8%. The result for `CC(C)NC(=O)Nc1ccc2c(c1)C(=O)N([C@H](C)CO)C[C@@H](C)[C@H](CN(C)C(=O)C1CCCCC1)OCCCC[C@@H](C)O2` reads 2.97%; that for `C[C@@H]1CN([C@@H](C)CO)C(=O)Cc2cc(NS(=O)(=O)c3cn(C)cn3)ccc2O[C@H]1CN(C)Cc1ccc(Cl)c(Cl)c1`, 4.02%. Consider `C[C@@H]1CN([C@H](C)CO)C(=O)Cc2cc(NS(=O)(=O)c3cn(C)cn3)ccc2O[C@H]1CN(C)Cc1ccc(Cl)c(Cl)c1`, for which the “rescue activity (ATP increase)” value was 12.2% [at 21 µM]. For the compound `C[C@@H]1CN([C@@H](C)CO)C(=O)Cc2cc(NS(=O)(=O)c3cn(C)cn3)ccc2O[C@@H]1CN(C)Cc1ccc(Cl)c(Cl)c1`, the “rescue activity (ATP increase)” value was 18.7% [at 21 µM]. For `C[C@H]1CN([C@@H](C)CO)C(=O)Cc2cc(NS(=O)(=O)c3cn(C)cn3)ccc2O[C@@H]1CN(C)Cc1ccc(Cl)c(Cl)c1`, the “rescue activity (ATP increase)” value is 12.7%. With `COc1ccc(CCNC2CCN(C)CC2)cc1OC`, the “rescue activity (ATP increase)” value is 0.107%. `Cc1[nH]c2ccccc2c(=O)c1SC(F)(F)C(F)C(F)(F)F` (configuration not stated): the “rescue activity (ATP increase)” value was -8.66%. The result for `Cc1ccc(CC2CC(=O)N(CCc3ccc4c(c3)OCO4)C2=O)cc1` (configuration not stated) reads 15.4%; that for `COc1ccc(NC(=O)N(C)C[C@H]2Oc3ccc(NC(=O)Cn4cnnn4)cc3C(=O)N([C@H](C)CO)C[C@H]2C)cc1`, 2.03%; that for `C[C@@H]1CN([C@H](C)CO)C(=O)Cc2cc(NC(=O)Cc3cn(C)c4ccccc34)ccc2O[C@H]1CN(C)Cc1ccc(C(F)(F)F)cc1`, -17.1%.

As for `COc1cc2c3c(c1)C1(C(=O)N3C(C)(C)C=C2C)C(C#N)=C(N)Oc2cc(C)oc(=O)c21` (configuration not stated), the “rescue activity (ATP increase)” value is 16%. In the case of `COc1ccc(CCN2C(=O)C3C(C2=O)C2C=CC3C23CC3)cc1OC` (configuration not stated), the “rescue activity (ATP increase)” value was -29.4%. The result for `C[C@@H]1CCCCO[C@@H](CN(C)Cc2ccc(Cl)c(Cl)c2)[C@@H](C)CN([C@H](C)CO)C(=O)c2cc(NC(=O)Cc3ccccc3)ccc2O1` reads 18% [at 21 µM]; that for `COc1ccc(-n2c(SCC(=O)Nc3ccc4c(c3)OCO4)nc3ccccc3c2=O)cc1`, 45.4%.

Take `Cc1ccc(CSCC(=O)Nc2ccc3c(c2)OCO3)cc1`: the “rescue activity (ATP increase)” value is -21.8%.

For the compound `C[C@@H]1CN([C@H](C)CO)C(=O)c2cccc(NC(=O)Nc3ccc(F)cc3)c2O[C@H]1CN(C)Cc1ccccc1`, the “rescue activity (ATP increase)” value is 1.81%. Turning to `Cc1ccc(C(C(=O)NC2CCCC2)N(Cc2cccs2)C(=O)CNC(=O)c2cccs2)o1` (configuration not stated), the “rescue activity (ATP increase)” value is 3.04%.

Consider `O=C(NC1CCCC1)C(c1ccsc1)N(Cc1ccco1)C(=O)Cc1cccs1` (configuration not stated), for which the “rescue activity (ATP increase)” value was 7.96%. The result for `Cc1ccc(S(=O)(=O)N(C)C[C@@H]2Oc3ncc(C#Cc4cccc(F)c4)cc3C(=O)N([C@H](C)CO)C[C@@H]2C)cc1` reads 25.8%; that for `C[C@@H]1CCCCO[C@@H](CN(C)C(=O)Nc2cccc3ccccc23)[C@@H](C)CN([C@H](C)CO)C(=O)c2cc(NS(=O)(=O)c3ccc(Cl)cc3)ccc2O1`, 9.86% [at 21 µM]; that for `C[C@H](CO)N1C[C@H](C)[C@H](CN(C)C(=O)Nc2ccc3c(c2)OCO3)Oc2ncc(C#Cc3ccc(F)cc3)cc2C1=O`, 8.89%. The result for `COc1ccc(C#Cc2cnc3c(c2)C(=O)N([C@H](C)CO)C[C@H](C)[C@H](CN(C)Cc2cccc(C(F)(F)F)c2)O3)cc1OC` reads 20.9%; that for `CC(C)CC#Cc1cnc2c(c1)C(=O)N([C@H](C)CO)C[C@@H](C)[C@H](CN(C)C(=O)Cc1ccccc1)O2`, 11.1%; that for `COc1cccc(-c2cnc3c(c2)C(=O)N([C@H](C)CO)C[C@H](C)[C@H](CN(C)Cc2ccccc2)O3)c1`, 17.4%. Consider `C[C@H](CO)N1C[C@H](C)[C@H](CN(C)C(=O)Nc2cccc3ccccc23)Oc2ncc(C#Cc3ccc(C(F)(F)F)cc3)cc2C1=O`, for which the “rescue activity (ATP increase)” value was 8.24% [at 21 µM]. In the case of `CC(C)CC#Cc1cnc2c(c1)C(=O)N([C@@H](C)CO)C[C@@H](C)[C@H](CN(C)C(=O)Cc1ccccc1)O2`, the “rescue activity (ATP increase)” value is -4.83%.

Take `C[C@H](CO)N1C[C@H](C)[C@@H](CN(C)CC2CCCC2)Oc2ncc(C#Cc3ccncc3)cc2C1=O`: the “rescue activity (ATP increase)” value was 31.5% [at 18 µM].

For the compound `C[C@H]1CN([C@@H](C)CO)C(=O)c2cc(C#Cc3cccc(F)c3)cnc2O[C@@H]1CN(C)C(=O)C1CCCCC1`, the “rescue activity (ATP increase)” value was 24.4%. The result for `Cc1cc2c(cc1C)/C(=C\C(N)=O)NC(C)(C)C2` reads -8.58%. With `COc1cc(C(N)=O)ccc1OCc1ccccc1`, the “rescue activity (ATP increase)” value is 8.22%. Turning to `CCN(CC)C(=O)CSc1nnc([C@H](CCSC)NC(=O)OC(C)(C)C)o1`, the “rescue activity (ATP increase)” value is -9.94%. Take `O=C(NCc1ccccc1)Oc1cccc(Cl)c1`: the “rescue activity (ATP increase)” value is 26.1%. The result for `Cc1cc(NC(=O)c2ccc(Cl)c(S(=O)(=O)N3CCOCC3)c2)no1` reads -10.7%; that for `C[C@H]1CN([C@@H](C)CO)C(=O)c2cc(NS(=O)(=O)c3ccc(F)cc3)ccc2O[C@H]1CN(C)Cc1ccc(-c2ccccc2)cc1`, 5.05%.

Take `CN1C[C@@H]2[C@H](c3ccccc31)[C@@H](CO)N2Cc1ccccc1`: the “rescue activity (ATP increase)” value is 21.2% [at 21 µM]. The result for `C[C@@H]1CN([C@@H](C)CO)C(=O)c2cc(NC(=O)c3ccccc3)ccc2O[C@@H](C)CCCCO[C@H]1CN(C)C(=O)CCCN(C)C` reads 4.85%; that for `C[C@H]1CCCCO[C@H](CN(C)C(=O)Nc2cccc3ccccc23)[C@@H](C)CN([C@@H](C)CO)C(=O)c2cc(NS(=O)(=O)c3ccc(Cl)cc3)ccc2O1`, -11.2%.

Take `C[C@@H]1CN([C@H](C)CO)C(=O)c2cc(NC(=O)Nc3ccc(F)cc3)ccc2O[C@@H](C)CCCCO[C@H]1CN(C)S(=O)(=O)c1cccs1`: the “rescue activity (ATP increase)” value was 7.63%.
